# Laboratory results published in ChEMBL document CHEMBL3988442, “University of Dundee, Small-Polar-MMV Screening Library” (2021).
# The campaign covered roughly 48,000 compounds. About 13,000 (27%) showed an effect of 50% or more. The list shows a part of the results.
# System: Wolbachia pipientis
# Assay: Anti-Wolbachia Cell-Based Screen
# Assay type: functional
# Parameters: scale not given: in the data most compounds retested in dose-response had high values
# Conditions: 5 µM
row,Structure (SMILES),Percent Effect [%]
1,Cc1nc(CN2CCc3ncnc(-c4ccsc4)c3CC2)cs1.O=C(O)C(F)(F)F,-15.15
2,OCc1csc(N2CCCC(COc3cccc(F)c3)C2)n1 (stereo not drawn),96.77
3,Cc1ncc(C(=O)N2CCC(N3C[C@@H](C)O[C@@H](C)C3)CC2)c(=O)[nH]1,-16.5
4,O=C(O)C(F)(F)F.O=C(O)C(F)(F)F.c1ccc(CNCC2Cn3nnc(-c4ccncc4)c3CO2)nc1 (stereo not drawn),9.944
5,O=C(NCc1nnc2n1CCCC2)N1CCc2sccc2C1,127.9
6,O=C(NCCCN1CCCC1)c1n[nH]c(=O)c2ccccc12,0.5839
7,O=C(c1ccc(=O)[nH]n1)N1CCc2ccccc21,6.411
8,Cn1cc(Cl)cc1C(=O)N1CCCN(Cc2cccs2)CC1,6.765
9,Cc1ncnc2c1CCN(CC(=O)N(C)C)CC2.O=C(O)C(F)(F)F,112
10,O=C(N1CCOCC1)N1CC[C@H]2[C@@H]1CCC(=O)N2c1ccccc1,-0.9647
11,CN(Cc1n[nH]c(=O)n1Cc1ccccc1F)S(C)(=O)=O,-17.4
12,CCNC(=O)CN1CCC(c2cc(OC)cc(OC)c2)C1 (stereo not drawn),-11.46
13,Cc1cc(N2CCC(C(=O)O)(n3ccc(C(C)(C)C)n3)CC2)nc(N)n1,-17.81
14,O=C(Cc1csc(-c2ccccc2)n1)N[C@@H](C(=O)O)c1ccccc1,112.5
15,COCCNC(=O)C1CN(Cc2ccncc2)Cc2ccnn2C1.O=C(O)C(F)(F)F.O=C(O)C(F)(F)F.O=C(O)C(F)(F)F (stereo not drawn),13.9
16,O=C(c1ccc(Cl)s1)N1CCC2(CNS(=O)(=O)c3cnccc3O2)C1 (stereo not drawn),130.4
17,COc1nc2c(cc1C(=O)NCCCc1nnc(N)s1)CCC2,10.88

row,Structure (SMILES),Percent Effect [%]
1,Cc1ccsc1CN1CCC2(CC1)CC(OCc1cccnc1)CO2.O=C(O)C(F)(F)F.O=C(O)C(F)(F)F (stereo not drawn),12.52
2,CNCCN1C(=O)CC[C@H]2CN(c3ncc(F)cn3)CC[C@H]21,-2.163
3,CN(CCC(O)c1ccccc1)Cc1nc(-c2ccccc2)no1 (stereo not drawn),118.9
4,Cc1ccn(-c2cncc(C(N)=O)c2)n1,-45.7
5,CC(C)NC(=O)COc1nc(C(C)(C)C)no1,-1.58
6,CC(C)NC(=O)N1CCc2ncnc(-c3ccncc3)c2CC1.O=C(O)C(F)(F)F,129.4
7,CN(C)c1ncnc2c1CCN(C(=O)CN1CCCCC1)C2,-9.788
8,CC(C)c1nnc2sc(CC3CCS(=O)(=O)CC3)nn12,-25.36
9,N#CC(NC(=O)CCC1CCC1)c1cnn(-c2ccccc2)c1 (stereo not drawn),1.369
10,O=C(O)C(F)(F)F.O=C(O)C(F)(F)F.c1cc2c(cc1CN1CC[C@H]3CO[C@H](CN4CCCC4)[C@H]3C1)OCO2,-12.98
11,c1cc(-c2nnn3c2COC(CNCC2CCOCC2)C3)ccn1 (stereo not drawn),-54.53
12,CCc1nc(C2CCCN(C(=O)c3cccc(C(N)=O)c3)C2)no1 (stereo not drawn),115.3
13,CC(=O)N1CC(=O)N(c2ccccc2)CC12CCN(Cc1ccsc1)C2 (stereo not drawn),-2.634
14,CSCC(CCO)NC(=O)Nc1cc(Br)ccc1C (stereo not drawn),9.066
15,COc1ccc(SC(C)C(=O)N2CCC(NC(=O)C3CC3)CC2)cc1 (stereo not drawn),-11.29
16,CCC(C)C(=O)N(Cc1ccccn1)C1CC1 (stereo not drawn),-10.35
